High-throughput results (PubChem)
Sa ugtP lethal: growth inhibition of ugtP-null S. aureus, primary screen, RN4220 ugtP deletion, OD600; growth inhibition, % (test concentration not listed); 330,000 tested, 0.54% active; 16 h; in the data active = growth inhibition above about 68%;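 also: plate controls were untreated wells for no effect and antibiotic for full effect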
BJeLR viability: MLPCN primary cell-based screen for lethality selective to Ras in HRASV12 cells. BJeLR (HRASV12) viability, CellTiter-Glo ATP luminescence, 48 h. inhibition, % (concentration not given with the values). 300,000 tested, 0.17% active; in the data active = inhibition above about 50%
RN4220 kill: growth inhibition of S. aureus RN4220, primary screen, OD600; inhibition, % (test concentration not listed); 330,000 tested, 0.33% active; AID 1259311, 2017; 16 h; in the data active = inhibition above about 85%;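 also: plate controls were untreated cells for no effect and reference antibiotic for full effect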
SSB-PriA inh: inhibitors of Klebsiella pneumoniae PriA binding to SSB C-terminal tail, primary screen, biochemical, AlphaScreen; 430,000 tested, 0.6% active; inhibition, % at 33 µM; AlphaScreen SSBct-PriA binding, biotinylated peptide; in the data active = inhibition mostly above about 37%, no sharp cut-off; inactive = mostly below about 20%;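 also: plate controls were negative control peptide for no effect and reference peptide for full effect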
MazEF act: activators of E. coli MazEF toxin-antitoxin RNase, primary screen, biochemical, fluorescence, uHTS. 350,000 tested, 0.32% active. FAM/BHQ RNA-DNA oligo cleavage fluorescence, 5 h. AID 504720, 2011. Endoribonuclease toxin MazF (Escherichia coli (strain K12)), P0AE70. activation, % at 20 µM; in the data active = activation above about 50%
Target sequence (P0AE70 whole entry, looked up): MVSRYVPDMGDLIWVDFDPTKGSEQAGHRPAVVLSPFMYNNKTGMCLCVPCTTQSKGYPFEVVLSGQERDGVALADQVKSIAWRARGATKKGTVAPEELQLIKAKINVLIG
Numbers without * were called inactive; i = inactive; · = not tested or not shown; + = active, no number; ! = repeats disagree. The list is not random: actives were taken first. Their share in the collection is about 1.2%.

SMILES	Sa ugtP lethal	BJeLR viability	RN4220 kill	SSB-PriA inh	MazEF act
O=C(CCC1=NS(=O)(=O)c2ccccc2N1)N1CCCC1	·	·	·	-9	·
CCOc1ccc2nc(NC(NC(C)=O)(C(=O)OC)C(F)(F)F)sc2c1 (stereo unspecified)	11	-7	4	-7	0
O=[N+]([O-])c1nn(-c2ccccc2)n(O)c1=NC1CCCCCC1	·	·	·	64*	·
O=C(Cn1cnc2c(cnn2CCO)c1=O)NCc1ccc2c(c1)OCO2	·	·	·	-5	·
O=C(NC1CCCCC1)c1ccccc1NC(=O)C1CC(=O)N(c2ccc(Cl)cc2)C1 (stereo unspecified)	-4	-3	10	-2	-7
CCn1c(SCC(=O)c2ccc(F)cc2)nnc1-c1ccoc1C	2	-7	3	0	-7
COc1ccc(N(C(C)C(=O)N2CCC(Cc3ccccc3)CC2)S(C)(=O)=O)cc1 (stereo unspecified)	2	11	9	55*	-1
O=[N+]([O-])c1cc([N+](=O)[O-])c2c(=Nc3ccccc3)n(-c3ccccc3)n(O)c2c1	47	3	41	63*	14
O=C(O)c1cc(-c2ccccc2)cc(-c2ccccc2)[n+]1CCc1ccc(Cl)cc1	·	·	·	13	·
Cc1cc(NC(=O)CSc2nnc(Cc3cc(=O)[nH]c(=O)[nH]3)n2-c2ccc(F)cc2)no1	·	·	·	-12	·
Oc1sc(C=Nc2ccccc2)c2ccccc12	-4	0	1	-36	140*
O=C(O)[C@@H]1CCCC[C@@H]1C(=O)N1CCc2ccccc2C1CN1C(=O)c2ccccc2C1=O (stereo partly specified)	-2	5	8	55*	-3
CCn1cc(C(=O)O)c(=O)c2cc(F)c(N3CCN(C(=S)NC(=O)c4ccc(OC)cc4)CC3)cc21	99*	3	99*	0	9
CC(C)n1nnnc1-c1ccc(Cl)cc1	7	2	7	-10	4
NCCOc1ccc(-c2ccccn2)nn1	·	·	·	154*	·
Cc1ccc(C(=O)CC(=O)c2cc(Cl)ccc2O)cc1	99*	1	100*	3	1
Cc1c(N=C2N=C(NC(=O)Nc3ccc(Cl)cc3)c3ccccc32)c(=O)n(-c2ccccc2)n1C	-14	5	-3	12	88*
Cc1c(C(=O)N(Cc2ccc(Cl)cc2)C2CCS(=O)(=O)C2)oc2ccccc12 (stereo unspecified)	-6	17	-2	7	2
O=C(CSc1cccc2cccnc12)Nc1cc(C(=O)O)cc(C(=O)O)c1	3	-4	0	75*	3
O=C(Nc1ccccc1F)c1cc(C2CCN(C(=O)Cc3noc4ccccc34)CC2)[nH]n1	·	·	·	62*	·
O=C(c1ccc(CS(=O)Cc2ccc(Cl)cc2)o1)N1CCN(c2ccccc2F)CC1 (stereo unspecified)	99*	-11	-10	7	7
COc1cc(OC)c(NC(=S)Nc2cc(Cl)cc(Cl)c2)cc1Cl	93*	0	99*	-3	60*
Cc1ccc2c(C)nc(Nc3nc(CSc4nnc(C)s4)cc(=O)[nH]3)nc2c1	8	·	5	-6	96*
CCCC[N+]12C3C[C@H](C4[C@H](O)[C@]5(C[C@@H]41)c1ccccc1N(C)[C@@H]35)[C@H](CC)[C@H]2O (stereo partly specified)	15	16	1	49*	3
S=C(Nc1ccccc1)Nc1ccccn1	·	·	·	·	-1
SMILES	Sa ugtP lethal	BJeLR viability	RN4220 kill	SSB-PriA inh	MazEF act
O=C(c1ccc2nsnc2c1)N1CCSC(c2ccccc2Cl)CC1 (stereo unspecified)	·	·	·	4	·
Cc1onc(-c2c(F)cccc2Cl)c1C(=O)NC1C(=O)N2C1SC(C)(C)C2C(=O)O (stereo unspecified)	100*	·	100*	·	·
Cc1cc(Br)c2c(c1)/C(=C/C(=O)c1cccs1)C(=O)N2	-7	3	4	-22	16
CN1CCC(Oc2ccc(Sc3ccccc3)cc2)CC1	94*	4	-1	3	11
COc1ccc(C(=O)CC(=O)c2ccc(F)cc2)cc1	3	-6	3	-8	-1
CCOC(=O)C1=C(Cc2ccc(C)cc2)C(=O)c2ccccc2C1=O	·	24	·	·	·
Cc1ccc(N2CC(C(=O)NCCn3ccnc3-c3ncccn3)CC2=O)cc1C (stereo unspecified)	·	·	·	43*	·
C(=NNc1nc2ccccc2[nH]1)c1ccccn1	0	·	2	1	·
O=S(=O)(c1ccc(Cl)s1)N1CCN(c2ccc(-c3ccccn3)nn2)CC1	·	·	·	55*	·
Cc1ccc(NC2=C(Cl)C(=O)c3ccccc3C2=O)cc1	0	7	18	11	-1
CC(=O)c1ccc(NC(=O)N2CCc3ccccc3C2)cc1	8	105*	-1	5	-2
CCC(C)C(CNC)NCC(Cc1cccc2ccccc12)NCCc1cccc(C(F)(F)F)c1 (stereo unspecified)	100*	·	101*	·	·
O=c1c2ccccc2c(-c2ccccc2)nn1Cc1c(Cl)cccc1Cl	96*	3	-13	-2	-7
Cc1ccc(C(=O)NCCCn2ccnc2)cc1[N+](=O)[O-]	10	8	2	-1	1
Cc1cc(C)n(CC(=O)NCc2ccccc2OC(F)(F)F)n1	·	·	·	6	·
COc1ccc(/C=N/Nc2cc(N3CCCC3)nc(N3CCCC3)n2)cc1	·	-1	·	·	20
CCN1C(=O)CSC1=NC1C2CC3CC(C2)CC1C3 (stereo unspecified)	91*	-2	8	-35	-4
CC(=O)OCC(=O)Nc1ccc([N+](=O)[O-])cc1Cl	3	-5	3	2	9
O=C(Nc1ccc(N=Nc2ccccc2)cc1)c1ccccc1Cl	4	-16	-2	33	-6
O=C(NC=NOCc1cccc(C(F)(F)F)c1)N1OC[C@@H]2COc3ccc4ccccc4c3[C@@H]21	·	·	·	45*	·
COc1cc(CN2CCN(Cc3ccc(C)cc3)C(CCO)C2)cc(OC)c1O (stereo unspecified)	3	11	3	-1	8
CN(CC(=O)Nc1ccc(N2CCOCC2)cc1)C(=O)COc1ccccc1F	-1	0	2	-3	6
O=C(Nc1ccc(Cl)cc1C(=O)O)c1ccc2c(c1)C(=O)N(Cc1ccco1)C2=O	100*	6	66	-22	-4
CCCCC(Sc1ccc2nnc(-c3ccccn3)n2n1)C(=O)O (stereo unspecified)	·	·	·	94*	·
Oc1ccc(Cl)cc1Cc1cc(Cl)ccc1O	86*	3	94*	5	-5
CC(CN1CCCC1CN1C(N)=NCC1Cc1ccccc1)N1CC(Cc2ccccc2)N(CCCC2CCCC2)C1=N (stereo unspecified)	100*	·	101*	·	·
CCN1CCCc2cc(CCNC(=O)c3ccccc3C(F)(F)F)ccc21	·	·	·	59*	·
